ChEMBL document CHEMBL3988442, “University of Dundee, Small-Polar-MMV Screening Library” (2021)
In all, about 48,000 compounds went through this assay and about 13,000 (27%) showed an effect of 50% or more. The list shows a part of the results.

System: Wolbachia pipientis
Experiment: Anti-Wolbachia Cell-Based Screen
Format: functional
Set-up: scale not given: in the data most compounds retested in dose-response had high values
Settings: 5 µM

| Compound | Percent Effect [%] |
| --- | --- |
| c1cc(N2CCC(c3nnc(Cn4ccnc4)n3C3CC3)CC2)ccn1 | -8.252 |
| Cc1c(C2c3nc[nH]c3CCN2CCOCc2ccccc2)cnn1C (stereo not given) | 5.205 |
| CC1CN(C(=O)CN(Cc2ccco2)C2CC2)CCO1 (stereo not given) | -3.205 |
| CCNC(=O)C1CCN(c2cc(CC)nc3ccnn23)C1 (stereo not given) | -6.245 |
| CCNc1ncc(C(=O)NCC2OCCc3ccccc32)cn1 (stereo not given) | -9.42 |
| Cc1cc(NCCSc2nccn2C)n2nc(C)c(C)c2n1 | 108.3 |
| CCN(CC)Cc1ccc(CNC(=O)C(C)(C)n2cc(Br)cn2)cc1 | 25.74 |
| O=C(NCc1ccccn1)c1cnc(C2CCCN2)cn1 (stereo not given) | 135 |
| O=S(=O)(N1CCCC1)N1CCc2sccc2C1 | -2.678 |
| CS(=O)(=O)N1CC[C@@H]2[C@@H]1CCN2Cc1ccc2c(c1)OCO2.O=C(O)C(F)(F)F | -17.32 |
| COCCN1CCN(C(=O)C[C@@H]2C[C@@H](C(C)C)[C@H](CO)C=C2C)CC1 | -1.318 |
| CC(C)NC(=O)N1CC[C@@H](N(C)C)[C@@H]1Cc1ccccc1.O=C(O)C(F)(F)F | 0.7735 |
| COC(C)(C)CNC(=O)N(C)Cc1nc(-c2ccccc2)c[nH]1 | -6.978 |
| CC(C)(C)c1n[nH]c(C2CN(CCc3cccs3)CCO2)n1 (stereo not given) | 121.2 |
| CCOCC(O)CN1CCN(C(=O)C2CC2)CC1 (stereo not given) | 3.304 |
| OCCOc1ccc(NCc2cc(F)cc3cccnc23)cn1 | -4.55 |
| CCNC(=O)[C@@H]1C[C@H](NC(=O)Cc2ccsc2)CN1Cc1ccc(C)o1 | 8.656 |
| COc1ccccc1NC(=O)c1[nH]nc(C(C)C)c1Br | -4.147 |
| O=C(c1cc2c(s1)CCC2)N1CCCC1Cn1cccn1 (stereo not given) | 111 |
| Cc1ccc(CN2CCc3ncnc(C4CCOC4)c3CC2)s1.O=C(O)C(F)(F)F (stereo not given) | -17.37 |
| CCOc1ccc(CC(=O)N2CCN(c3nccn3C)CC2)cc1.Cl | -3.351 |
| CS(=O)(=O)Cc1nc(CNc2ccc(F)c(F)c2)cs1 | 12.98 |
| CCc1cn[nH]c1C1CCCN(C(=O)c2noc(C)c2COC)C1 (stereo not given) | -6.588 |
| Cc1ccc(CN2CCOC3(CCN(C(=O)N4CCCC4)CC3)C2)cc1.O=C(O)C(F)(F)F | -8.825 |
| COCCS(=O)(=O)NC(=O)c1nnn(-c2ccc(F)cc2)c1C1CC1 | -1.625 |
| COc1ccc(S(=O)(=O)Nc2cccnc2-n2cncn2)cc1C | -1.49 |
| Cc1nc(CN2CCCC(NCCOc3ccccc3)C2)no1 (stereo not given) | -9.342 |
| Cc1occc(=O)c1OCc1noc(C(=O)NC2CCCC2)n1 | 110.2 |
| CN(C)c1ccccc1C(=O)N1CCOC2(CNCCOC2)C1 (stereo not given) | -52.05 |
| O=C(NCc1ccco1)[C@@H]1CC[C@@H]2[C@@H](CCN2Cc2ccc(F)cc2)O1.O=C(O)C(F)(F)F | -0.4343 |
